An excerpt weighted towards active compounds, which were near 0.44% of everything screened.
YopH PTP inh: blocks Yersinia enterocolitica YopH tyrosine phosphatase; fluorescence Ex485/Em525; inhibition, % (test concentration not listed); 0.16% of 140,000 active; in the data active = inhibition above about 50%
RmlCD inh mix: RmlC/RmlD inhibition, mixture screen | RmlC/RmlD coupled enzyme inhibition, 384-well mixture HTS | inhibition, % at 5.5 µM | 0.39% of 110,000 active | AID 1532; in the data active = inhibition above about 30%, passing the limit was not always enough
RmlCD artifact: counter-screen for RmlC/RmlD inhibitors: fluorescence artifact; shares compounds with RmlCD inh mix; RmlC/RmlD assay fluorescence artifact counter-screen; calls only; 96% of 360 active; AID 1696; call rule not given here;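 note: compound alone with no enzyme and no substrates present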
An asterisk follows results filed as active; x = no result shown; + = active, no number.

SMILES	YopH PTP inh	RmlCD inh mix	RmlCD artifact
CC(C)CNC(=O)c1coc(=O)c(Br)c1	6	4	x
CCOc1ccc(-c2cc(C(=O)O)c3ccccc3n2)cc1	-28	32*	+
O=C(NNC(=O)c1cc(-c2ccco2)nc2ccccc12)c1ccccc1	x	x	+
COCCOC(=O)c1c(N)n(Cc2ccccc2)c2nc3ccccc3nc12	5	54	x
Cc1cc(NCCN2CCOCC2)n2c(nc3ccccc32)c1C#N	-83	20	x
O=c1oc2c(CN3CCOCC3)c(O)ccc2c2c1CCCC2	-14	147*	+
COC(=O)Cc1c(C)c2c(OCc3nn[nH]n3)cc(C)cc2oc1=O	-61	38*	+
COC(=O)c1ccc(SCC(=O)NC2CCCCC2)c([N+](=O)[O-])c1	-26	x	x
NC1=NC[C@@H](Cc2ccc(O)cc2)N1CCC12CC3CC(CC(C3)C1)C2	x	-43	x
CCCCOCCCn1c(N)c(C(=O)OC(C)COC)c2nc3ccccc3nc21 (stereo not given)	-12	30	x
CC1CCN(CCC(=O)Nc2ccc3c(c2)CCC3)CC1	12	-14	x
CCc1cc2c(=O)c(-c3nc4ccccc4n3C)c(C)oc2c(CN(CC)CC)c1O	-23	13	x
CCOC(=O)c1c(N)n(CCN2CCCCC2)c2nc3ccccc3nc12	-21	38*	+
COC(=O)c1c(C#N)c(N)nc2c1CCC2	10	67*	+
COc1cc(/C=C2\SC(=Nc3ccc(N4CCOCC4)cc3)N(C)C2=O)ccc1OC(C)C(=O)O (stereo not given)	-20	x	x
COc1ccc(S(=O)(=O)N2CCOCC2)cc1NC(=O)c1cccc2c(=O)c(C)c(-c3ccccc3)oc12	-17	x	x
CCCc1cc(=O)n2c([nH]c3ccccc32)c1C#N	-20	39*	+
CN1CCN(Cc2c(O)ccc3c(-c4ccccc4)cc(=O)oc23)CC1	-30	-6	x
COc1ccc(-c2nc(C#N)c(N3CCOCC3)o2)cc1OC	-22	26	x
CCOC(=O)c1ccc(N2C(=O)c3n[nH]c(-c4ccco4)c3C2c2cccc([N+](=O)[O-])c2)cc1 (stereo not given)	-31	x	x
O=C(OCC(=O)N1CCN(C(=O)c2ccco2)CC1)c1cc(-c2ccco2)nc2ccccc12	-37	30*	+
Cc1ccccc1OCCNC(=O)CSc1ccc(C(F)(F)F)cc1[N+](=O)[O-]	10	x	x
COc1ccc(C(CC(=O)Nc2cc([N+](=O)[O-])ccc2OC)c2ccccc2)cc1 (stereo not given)	7	x	x
OCCN1CCN(c2cc(-c3ccccc3)c3ccccc3n2)CC1	-23	x	x
N#Cc1c(N)n(CCNC(=O)c2cccs2)c2nc3ccccc3nc12	54*	37*	+
SMILES	YopH PTP inh	RmlCD inh mix	RmlCD artifact
COc1ccc2c(c1)[nH]c1c(=O)n(CCCN3CCOCC3)cnc12	4	-12	x
Cc1ccc2nc3c(cc(C#N)c(=O)n3CC3CCCO3)c(=O)n2c1 (stereo not given)	-39	105*	+
Cc1ccccc1NC(=S)NCc1ccccc1	-10	x	x
Cc1nn(-c2ccccc2)c2c1C(O)n1c(nc3ccccc31)S2 (stereo not given)	-23	5	x
CCCCn1c(=O)[nH]c(=O)c2c1nc(-c1ccc(-c3ccccc3Br)o1)n2CCOC	-23	-82	x
C=CCn1c(=N)c(C(=O)NCCCOC)cc2c(=O)n3cc(C)ccc3nc21	-26	x	x
Cc1ccc(CNC(=O)COC(=O)c2ccc(Cl)c(N)c2)cc1	-24	x	x
COc1ccc(C2OC34CCCCC3C(C#N)(C#N)C2(C#N)C(=N)O4)cc1 (stereo not given)	-12	64*	+
CC(O)[C@H]1CNC(=O)C(=O)N1CCCCC1CCCCC1 (stereo not given in full)	x	-3	x
Cc1ccc2c(c1)c1ncnc(N3CCOCC3)c1n2C	-35	x	+
Cc1onc(-c2c(Cl)cccc2Cl)c1C(=O)NCc1ccccn1	-20	4	x
O=C(Nc1cccnc1)c1coc(=O)c2ccccc12	-32	61*	+
CNC(=O)NC(=O)C(C)OC(=O)c1cc2c(s1)CCCCC2 (stereo not given)	-23	x	x
CC(C)OC(=O)c1c(N)n(CCCN2CCOCC2)c2nc3ccccc3nc12	2	38*	+
CN(CCO)c1nc(N)c2c(N)nc3c(c2c1C#N)CC(=O)N3C1CCCC1	1	30*	+
Cc1ccccc1N(CC(=O)Nc1ccccc1C(=O)NCc1ccco1)S(=O)(=O)c1ccccc1	-17	x	x
Cc1c(C)c2cc(Cl)c(O)c(CN(C)C)c2oc1=O	-20	63*	+
CCN(CC)C(=O)c1cc2c(=O)n3ccccc3nc2s1	-20	27	x
COc1ccc2cc(C(C)=O)c(=O)oc2c1	-29	x	x
COc1ccc(-c2cc(C(F)(F)F)c(C#N)c(SCC(=O)Nc3nc(C)co3)n2)cc1	-6	+	+
COC(=O)c1cc(-c2c(C)oc3cc(OC(C)C)ccc3c2=O)c(C)o1	-30	-1	x
Cc1cccn2c(=O)c3cc(C(=O)NCC4CCCO4)c(=N)n(CCN4CCOCC4)c3nc12 (stereo not given)	-20	x	x
